Laboratory results published in PubChem BioAssay AID1645860 (Buhrlage Lab, Dana-Farber Cancer Institute and Novartis …, 2021).
Screen size: about 47,000 compounds; about 2,500 (5.3%) were called active. Cut-off read from the data, not from the text of the source: active = inhibition above about 30%; inactive = the rest. The entries come from a sample that favours actives as a whole.

Biological target: Ubiquitin carboxyl-terminal hydrolase 30 (Homo sapiens) (UniProt Q70CQ3)
Assay: blocks human USP30 ubiquitin-rhodamine cleavage (AID 1645860)
Settings: purified USP30, Ub-rhodamine cleavage fluorescence; at 25 µM; stronger effect = higher value

Sequence of Ubiquitin carboxyl-terminal hydrolase 30 (Homo sapiens) (Q70CQ3 whole entry, looked up): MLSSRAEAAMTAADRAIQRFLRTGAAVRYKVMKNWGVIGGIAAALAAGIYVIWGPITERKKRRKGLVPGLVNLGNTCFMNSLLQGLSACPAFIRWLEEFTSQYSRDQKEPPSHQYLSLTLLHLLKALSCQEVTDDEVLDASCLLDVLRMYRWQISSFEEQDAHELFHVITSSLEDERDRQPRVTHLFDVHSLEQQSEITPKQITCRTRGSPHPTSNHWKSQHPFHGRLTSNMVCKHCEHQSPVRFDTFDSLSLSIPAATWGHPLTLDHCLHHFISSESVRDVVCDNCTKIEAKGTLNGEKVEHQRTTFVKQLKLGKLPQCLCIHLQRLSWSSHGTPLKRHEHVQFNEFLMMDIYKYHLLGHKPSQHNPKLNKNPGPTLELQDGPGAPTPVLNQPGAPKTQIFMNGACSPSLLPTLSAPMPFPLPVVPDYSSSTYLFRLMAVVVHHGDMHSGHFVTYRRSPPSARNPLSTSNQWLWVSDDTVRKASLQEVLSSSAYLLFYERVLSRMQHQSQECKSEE

inhibition, active:
O=C(CN(Cc1ccccc1Cl)S(=O)(=O)c1ccccc1F)NC(c1ccccc1)c1ccccc1 33.4%
Oc1cccc2nc3c(O)cccc3nc12 55.9%
CN(CCc1ccccc1)c1nccc(N2CCN(C(=O)c3csc(-c4cccnc4)n3)CC2)n1 51.1%
Cc1nn(-c2ccc(F)cc2F)c2c1C(C(=O)c1cc3ccccc3o1)CC(=O)N2 (stereo not drawn) 33.3%
Cc1nn(-c2cccc(F)c2)c2c1c(C)c(CCC(=O)NCc1ccccn1)c(=O)n2C 58.6%
COc1cccc(NC(=O)C(C#N)C(=O)C2CC2c2cccc(C)c2)c1 (stereo not drawn) 31.3%
C=C1CCC2[C@](C)(CCC[C@]2(C)C(=O)OC)[C@H]1CCc1ccoc1/C=C/C(=O)O (stereo partly drawn) 61.8%
O=C(Cc1cccc2ccccc12)Nc1nc2ccc(F)cc2s1 53.9%
Cc1cccc(NC(=O)Cn2c(C)ccc(NC(=O)Nc3cccc(C)c3)c2=O)c1 34.8%
C[C@@H]1O[C@@H](OC2[C@H](Oc3cc(O)c4c(c3)OC(c3ccc(O)cc3)CC4=O)O[C@H](CO)[C@@H](O)[C@@H]2O)[C@H](O)[C@H](O)[C@H]1O (stereo partly drawn) 33%
O=C1C(O)=C(c2ccc(O)c(O)c2)C(=O)C(O)=C1c1ccccc1 50.5%
CC(C)C(=O)Nc1nc2cc(NS(=O)(=O)c3ccccc3)ccc2s1 36.4%
CC(C)Cc1nc2sc3c(N(CCO)Cc4ccccc4)ncnc3c2c2c1COC(C)(C)C2 34.9%
O=C(Nc1cccc(S(=O)(=O)N2CCCCCC2)c1)c1ccc(N2CCOCC2)c([N+](=O)[O-])c1 47.3%
CCOc1ccccc1-c1nc(-c2nnn(Cc3ccccc3)c2C)no1 51.6%
Cn1c(SCc2ccc(Cl)cc2)nnc1-c1ccc2c(c1)OCCO2 30.4%
CC(=O)Nc1ccc(S(=O)(=O)N2CCC(CC(=O)NC(C)c3ccccc3)CC2)cc1 (stereo not drawn) 31.5%
Cc1ccnc(Nc2nc(-c3ccccc3)c3cc(Cl)ccc3n2)n1 82.8%
COc1ccc(CNC(=O)c2ccccc2N2C(=O)N3CCc4c([nH]c5ccccc45)[C@@]3(C)C2=O)cc1 41.7%

inhibition, inactive:
CC(C)N(C(=O)CSc1nc2ccc([N+](=O)[O-])cc2s1)C(C)C -147%
Cn1cc(-c2cnc3n2CCC32CCN(S(=O)(=O)c3cccc(F)c3)CC2)cn1 -1.9%
O=C(c1cccnc1)N1CCN(c2cc(-c3ccccc3)[nH]n2)CC1 12.7%
CC(C)Cc1nc2sc3c(NCc4ccco4)ncnc3c2c2c1CCC2 -21.1%
CSCc1cc(N2CCOCC2)nc(-c2ccccn2)n1 23.5%
CC(C)Cc1cc(C(=O)N2CCN(C)CC(C(N)=O)C2)on1 (stereo not drawn) 16.9%
O=C(COC(=O)c1ccc(F)c(S(=O)(=O)N2CCOCC2)c1)NCc1ccc2c(c1)OCO2 -3.24%
CCOc1ccc(S(=O)(=O)N2CCCCC2)cc1NC(=O)c1ccc(C#N)cc1 11.5%
Cc1noc(-c2cccn2Cc2ccc(F)cc2)n1 -50.7%
CC(NC(=O)c1nc2n(n1)-c1ccccc1S(=O)(=O)N2)c1cc2ccccc2o1 (stereo not drawn) 0.0682%
Cc1cc(C(=O)CSc2nnc(-c3ccc(F)cc3)n2C)c(C)n1C -35%
COc1ccccc1NC(=O)NCc1cnn2ccccc12 14.1%
CN(CCc1ccccn1)CC(=O)N1CCc2ccccc21 -0.887%
CN(C)c1ccc(CNC(=O)c2cc(CN3CCOCC3)on2)cc1 22%
Cc1cccc(NC(=O)Cn2c(=O)n(Cc3nc(C)no3)c(=O)c3ccccc32)c1 14.7%
CCN(C(=O)c1nc(-c2cccc(F)c2)n2c1CCCCC2)c1ccccc1 -10.9%
COc1cccc(NC(=O)N2CC[C@H]3N(C)CC[C@@]3(C(=O)N3CCCC3)CC2)c1 -23.3%
COc1ccc(NS(=O)(=O)c2cc(NC(=O)CC(=O)c3ccc([N+](=O)[O-])cc3)ccc2C)cc1 29.7%
Fc1cccc(Nc2nc(-c3ccncc3)nc3c2CCC3)c1 23.2%
COc1ccccc1NC(=O)C1=C(C)Nc2ncnn2C1c1ccc(C)o1 (stereo not drawn) -6.73%
O=C(Oc1cccc([N+](=O)[O-])c1)C(c1ccccc1)c1ccccc1 25%
CC(=O)Nc1cccc(NC(=O)CSc2cn(CC(=O)N3CCC(C)CC3)c3ccccc23)c1 -1.08%
COc1cccc(C(=O)Nc2nccn(-c3cccc(F)c3)c2=O)c1 0.051%
CC(=O)Nc1ccc(C(=O)NCCn2c(C)nc3ccccc32)cc1 27.4%
CC12C(=O)N(CCCN3CCOCC3)CC(=O)N1CCc1c2[nH]c2ccccc12 (stereo not drawn) 7.84%
O=C(Nc1ccccc1)c1ccc2c(c1)OCCCO2 3.42%
CCc1nnc(NC(=O)C2CCN(C(=O)c3ccc(F)cc3)CC2)s1 -0.015%
O=C(NCC(=O)N1CCCc2ccccc21)c1cccc2[nH]ccc12 5.02%
Fc1cc(F)cc(CNc2cc(-n3ccnc3)ncn2)c1 0.587%
CCOc1ncccc1C(=O)OCC(=O)c1ccc2c(c1)-c1ccccc1C2 -153%
O=C(CCCn1c(=O)c2ccccc2n(Cc2ccccc2F)c1=O)NC1CCCC1 15.8%
O=C(Nc1nnc(-c2cccs2)o1)C1CCCCC1 10.9%
COCCN1C(=O)Cc2c(C)nc(C3(C)CCCN(c4cc(C)ncn4)C3)nc21 (stereo not drawn) -104%
O=C(NCCc1ccccc1)c1cc2c(s1)CS(=O)(=O)C2 -21.6%
Cc1cccc(NC(=O)c2csc(-c3cn(C)c4ncccc34)n2)c1 -7.75%
CC(C(=O)N1c2ccccc2NC(=O)C1(C)C)N1CCCC1c1ccc2c(c1)OCCO2 (stereo not drawn) -221%
Cc1ccccc1CC(=O)Nc1ccc(-n2ccnc2C)nc1 -47.4%
Cn1ccc(-c2cc(C(=O)NC3CC3)c3ccccn23)n1 -423%
CCOc1ccc2nc(NC(=O)CN3CCC(C(N)=O)CC3)sc2c1 -1.04%
CCOc1ccc(Nc2cc(C(=O)NCCN3CCCC3)c3ccccc3n2)cc1 29.9%
O=C(NC1CCCC1)c1csc(C(=O)N2CCCC2)n1 3.97%
O=C(Nc1ccc(Cl)cc1F)c1cc(-c2ccccn2)n[nH]1 12.6%
CC(C)[C@H](NC(=O)N1CCn2c1nc1ccccc12)C(=O)NC1CC1 16%
CCOc1ncccc1C(=O)NNC(=O)c1cn(-c2ccccc2)nc1-c1ccccc1 -0.192%
CCC(Oc1ccccc1)C(=O)NCc1ccc2c(c1)OCO2 (stereo not drawn) 21.1%
Cc1ccc(Cc2nnc(C(=O)NC(C)c3ccccc3)o2)cc1 (stereo not drawn) -0.465%
COc1ccc(SCc2nc(N)nc(Nc3ccccc3)n2)cc1 -33%
Cc1ccc(Cn2cc(-c3noc(-c4ccccn4)n3)nn2)cc1 15%
Cc1ccc(CNC(=O)c2cnn3c4c(cnc23)C(=O)CCC4)cc1 -12.6%
O=C(Cn1cc(S(=O)(=O)Cc2ccccc2Cl)c2ccccc21)N1CCCCCC1 -0.265%
COc1ccc(-c2nc3c(c(=O)c4ccccc4n3C)c(=O)n2CCc2ccc(OC)c(OC)c2)cc1 7.98%
CCn1nnc2c1C(COC)CN(C(=O)CC1=CCCCC1)C2 (stereo not drawn) -64.1%
Cc1ccc(S(=O)(=O)CC(=O)Nc2sc(C)c(C)c2C(N)=O)cc1 -97.7%
CN1CCN(C(=O)C2=NOC3(CCCNC3)C2)C(c2ccccc2)C1 (stereo not drawn) -3.49%
OCc1ccccc1-c1cnc2sc(NCCc3ccccn3)nn12 16.3%
COc1cc(OC)cc(C(=O)Nc2cccc(CCc3nc4ccc(C)cc4[nH]3)c2)c1 26%
Cc1cc2oc(C(=O)Nc3ccc4c(c3)NC(=O)CO4)c(C)c2cc1Cl 19.5%
CCc1ccccc1N1C(=O)CN(S(C)(=O)=O)CC1(C)C(=O)NC1CCCCC1 (stereo not drawn) 19.9%
COCCN1C(=O)CCc2cc(NS(=O)(=O)c3cc(C)cc(C)c3)ccc21 -16.1%
Cc1cccc(CC(=O)Nc2c(C)nc3ccccn3c2=O)c1 7.29%
COc1cc(C(=O)Nc2ccc(-c3nc4cnccc4o3)cc2)cc(OC)c1OC 14.2%
O=C(N[C@@H]1C[C@@H](Oc2cccc(F)c2)[C@H](O)[C@H]1N1CCCC1)C1CCOCC1 -0.94%
CNC(=O)N1CCC(n2c(C)nc(C(=O)Nc3cccc(OC)c3)c2C)CC1 2.54%
CC(C)c1noc(-c2ccc(-n3cnc(C(=O)NC4CC4)c3)nc2)n1 1.32%
CC(=O)Nc1onc(C)c1-c1ccc(C)c(S(=O)(=O)Nc2ccccc2)c1 -17.6%
C[C@]12C(=O)N(C3CC3)CC(=O)N1CC(c1ccccc1Cl)c1c2[nH]c2ccccc12 (stereo partly drawn) 21.3%
CC(=O)N1CSCC1C(=O)N1CCC2(CC1)CNC(=O)c1ccccc1O2 (stereo not drawn) 6.33%
CC(C)c1ccc(C(=O)N2CCN(c3cnn4cnnc4c3)CC2)cc1 -7.33%
COc1ccc2ncc(S(=O)(=O)c3ccccc3)c(N3CCN(c4cccc(C)c4C)CC3)c2c1 -1.48%
